PubChem BioAssay AID1347416 (National Center for Advancing Translational Sciences (NCATS), 2020)
Hit rate of the full screen: of about 4,100 compounds, about 1,600 (39%) were called active. Roughly 25% stayed inconclusive and do not appear here. This is one part of the list. Unmarked numbers belong to inactive results. The call rests on the fitted dose curve; in most records, active means well fitted inhibition curve with a large enough effect; inconclusive means small, poorly fitted or top-dose-only effect; inactive means no such curve, though single readings can be large or run the other way.

assay: qHTS Validation assay for Inhibitors of Plasmodium falciparum Dd2 growth in vitro; further: nearly all actives have a fitted effect of over 70% in size; details: P. falciparum Dd2 in RBCs, SYBR Green growth, 72 h; series mostly up to 28.7 µM; activity change, negative = inhibition: at the top concentration
Procedure, shortened: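 P. falciparum Dd2-infected red blood cells (2.5% hematocrit, 0.3% parasitemia) grown 72 h at 37 °C under 5% O2 with compounds in a titration, 29 uM to 0.5 nM final. Growth read as SYBR Green-1 fluorescence after ~16 h lysis; artesunate 300 nM as positive control.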
On the % scale 0 is the no-effect control and ±100 the full control effect; potency means the concentration at half of the fitted maximal effect.

SMILES | Potency | activity change, negative = inhibition
O=C1CC2(CCN([S+](=O)([O-])c3cccc(C(F)(F)F)c3)CC2)Oc2ccccc2N1c1ccccc1 | 6.68 µM (active) | –
O=C(c1ccc(F)cc1)N1CCC(c2nn(Cc3ccccc3)c(=O)[nH]2)CC1 | – | 38.4%
COc1ccc2c(CNCc3ccccc3OC)c(C(=O)O)n(Cc3ccc(F)cc3Cl)c2c1 | 15 µM (active) | –
Cc1cc(Nc2ccc3ccccc3c2)n2ncnc2n1 | 0.596 µM (active) | –
CCOC(=O)c1c(C)[nH]c(C)c1S(=O)(=O)N1CCN(c2cccc(C(F)(F)F)c2)CC1 | – | 19.3%
Cc1cc(-c2ccc(S(=O)(=O)Nc3cc(Cl)ccc3C)s2)on1 | – | 7.99%
Cc1ccc(C2Cn3cnc(C(=O)N4CCC(C(=O)NCc5ccco5)CC4)c3CO2)cc1 (stereo unspecified) | – | -7.92%
CN(C)CCCn1cnc2c(c1=N)C(c1ccccc1)c1ccc3ccccc3c1O2 (stereo unspecified) | 3.76 µM (active) | –
COc1ccc(C(=O)Nc2nc3c(s2)C[C@@H]2[C@](C)(CO)[C@H](O)CC[C@@]2(C)[C@@H]3CC(=O)NCc2ccco2)cc1 | 2.66 µM (active) | –
COc1ccc(-n2nc(C3CCN(Cc4ccncc4)CC3)[nH]c2=O)cc1 | – | 10.1%
CC(=O)N1CCc2cc(Br)cc(S(=O)(=O)N3CCCCCC3)c21 | 5.31 µM (active) | –
Cc1cccc(N(C)c2nc3ccccc3c3nnc(C)n23)c1 | 1.06 µM (active) | –
Cc1ccc(OCC(=O)N2CCC(c3noc(-c4ccccn4)n3)C2)cc1 (stereo unspecified) | – | -3.77%
COc1ccc(C(=O)OCCc2cc3ccccc3c(=O)o2)cc1 | – | 24.1%
Cc1[nH]cnc1CSCCn1ccnc1-c1nccn1C | – | 2.48%
CC(Oc1ccc(F)cc1)C(=O)Nc1cc(C(F)(F)F)ccc1-n1cncn1 (stereo unspecified) | 1.68 µM (active) | –
Cc1cn2nc(-c3nc(C4CCCN(C(=O)c5ccc(C)c(F)c5)C4)no3)cc2c(=O)[nH]1 (stereo unspecified) | – | -21.2%
COc1ccccc1N1CCN(C(c2cc3ccc(C)cc3[nH]c2=O)c2nnnn2C2CCCC2)CC1 (stereo unspecified) | 7.5 µM (active) | –
O=C(Cc1cccs1)NC1CCN(c2cc(C(F)(F)F)ncn2)CC1 | – | 10%
CC(C)c1ccc(OCc2ccc(C(=O)O)o2)cc1 | – | -2.28%
COCCc1nn2c(=O)cc(COC(=O)C(c3ccccc3)c3ccccc3)nc2s1 | 2.66 µM (active) | –
CC(=O)Nc1ccc(CN2CCc3nc(C(C)C)nc(-c4ccc(Cl)cc4)c3CC2)cc1 | 2.66 µM (active) | –
CN1CCN(c2ccc(-c3noc([C@@H]4CCCN4C4CCCCC4)n3)cn2)CC1 | 19.3 µM (active) | –

SMILES | Potency | activity change, negative = inhibition
O=C1NC2(CCN(Cc3ccc(OC(F)(F)F)cc3)C2)OCc2ccccc21 (stereo unspecified) | – | -3.93%
CC(=O)C1=C(c2ccccc2)N(C(C)=O)n2c(nnc2C2CCCCC2)S1 | 4.22 µM (active) | –
Cc1nnc(SCC(=O)Nc2nccs2)o1 | – | 35.8%
CCc1noc(-c2cccn3c(CNC(=O)Cc4ccc(Cl)cc4)nnc23)n1 | – | -12.7%
CC(C)(C)c1cnc([C@@H]2COCCN2Cc2ccccc2O)[nH]1 | 13.7 µM (active) | –
CCC(C)(C)n1nnnc1C(c1ccccc1OC)N1CCN(C(=O)c2ccco2)CC1 (stereo unspecified) | 15 µM (active) | –
NC1=NC[C@@H](Cc2ccc(O)cc2)N1CCCCC1CCCCC1 | 4.73 µM (active) | –
Oc1c(CN2CCCCC2)cc(COCc2ccccc2)c2cccnc12 | 8.41 µM (active) | –
COc1ccc(NC(=O)CSc2nc(-c3ccc(OC)cc3)[nH]c2-c2ccc(F)cc2)cc1 | – | 41.4%
Cc1cc(C)c(CN2C(=O)c3ccccc3S(=O)(=O)c3ccc(C(=O)OCC4CCCO4)cc32)c(C)c1 (stereo unspecified) | 6.68 µM (active) | –
CCc1ccc(C(=O)N2C[C@@H](CO)[C@H](c3ccccn3)C2)cc1 | – | 3.1%
COc1cc(C(=O)OCC(=O)N2CCCCC2C)cc(NC(=O)c2cccs2)c1OC (stereo unspecified) | 0.473 µM (active) | –
O=C(NCCNc1ccnc2cc(Cl)ccc12)c1ccccc1F | 1.68 µM (active) | –
O=C(Cc1ccccc1O)NCc1cccnc1Oc1ccc(F)cc1F | – | -1.86%
CC(C)(C)CC(C)(C)c1ccc(O)c(Cc2ccc(Cl)cc2Cl)c1 | 1.68 µM (active) | –
O=C(c1ccc([N+](=O)[O-])o1)N1CCN(c2nc3c(F)cc(F)cc3s2)CC1 | 5.96 µM (active) | –
COCC1CN(C)CC12CCN(C(=O)CC1=CCCCC1)CC2 (stereo unspecified) | – | -27.3%
CCN1CCN(C(=O)c2ccc3c(c2)N(Cc2ccc(Cl)cc2)C(=O)c2ccccc2S3=O)CC1 (stereo unspecified) | 0.668 µM (active) | –
CCn1cc(CN2CCN(C(=O)c3ccsc3)CC2)ccc1=O | – | 38.8%
O=C(N[C@H]1CCOC[C@H]1C1CCOCC1)c1ccccc1-c1ccccc1 | – | 46.3%
COc1cc(C2NC(=O)c3c(sc4c3CCN(C)C4)N2)cc(OC)c1OC (stereo unspecified) | – | 12.5%
CC(C)N1C(=O)C(CC(=O)N(C)Cc2cccnc2)=C2CCCCC21 (stereo unspecified) | – | 0%
CCN1CCN(Cc2ccc(NC(=O)c3ccc(C)c(NC(=O)C4=NN(c5ccccc5)C(=O)C4)c3)cc2C(F)(F)F)CC1 | 8.41 µM (active) | –

SMILES | Potency | activity change, negative = inhibition
COc1cccc(OC)c1C(=O)NC(=S)Nc1ccc2c(c1)C(=O)N(C)C2=O | 0.944 µM (active) | –
O=C(N[C@H](c1ccccn1)C1CC(O)C1)c1cc(=O)n(-c2ccccc2)[nH]1 (stereo partly specified) | 9.44 µM (active) | –
CCOC(=O)c1c(CN2CCN(c3ccccc3)CC2)oc2cc(Br)c(O)cc12 | 1.88 µM (active) | –
Cc1nnc([C@@H]2CC(F)(F)CN2C(=O)c2ccoc2C)o1 | – | 33.4%
COc1nc(N(C)S(=O)(=O)c2ccc(C)cc2)nc(C)c1Br | – | 21.9%
O=C(CCCCn1c(=O)c2ccccc2n(CC(=O)Nc2ccccc2)c1=O)NCc1ccccc1Cl | – | 33.3%
CC(C)c1nc2c(c(-c3ccc(O)cc3)n1)CCN(Cc1ccc(C(F)(F)F)cc1)CC2 | 5.31 µM (active) | –
COc1ccccc1NC(=O)Cn1c(=O)n(CCC(=O)NCC2CCCO2)c(=O)c2cc(OC)c(OC)cc21 (stereo unspecified) | – | -20.6%
Cc1ccc(C2Cn3nnc(-c4noc(-c5nn(C)c6ccccc56)n4)c3CO2)cc1 (stereo unspecified) | – | -11.5%
COC(=O)[C@H](Cc1ccc(OC)cc1)NC(=O)[C@H]1CN(C(=O)Nc2ccccc2)CCN1C(=O)NC(C)C | – | -23.7%
CCCCC(=O)NC(c1cccc([N+](=O)[O-])c1)c1c(OC(C)=O)ccc2ccccc12 (stereo unspecified) | 3.76 µM (active) | –
CN(C)C[C@@H]1CN(C)C[C@H]1NS(=O)(=O)c1ccc(Br)cc1 | 13.3 µM (active) | –
Cc1cn2nc(C(=O)N3CCC(C(=O)NCc4cccnc4)CC3)cc2c(=O)[nH]1 | – | 23.2%
Cn1nc(-c2nncn2CC2CC2)c2c1CCN(C(=O)c1nn(C)c3ccccc13)C2 | – | -12%
COc1ccc(C(=O)N2CCC(Cc3nc(-c4ccccc4)n[nH]3)CC2)cc1OC | – | -19%
COC[C@@H]1CN(Cc2cn[nH]c2-c2ccccc2)C[C@H]1c1nc(C)no1 | – | -4.59%
COc1ccc(C(=O)N2CCN(C(=O)C3CCCCC3)C[C@@H]2C(=O)N[C@H]2CCCNC2=O)cc1 | – | 68.6%
CCN(CC)C(=O)c1sc(NC(=O)C(C)Sc2nc(-c3ccccc3)cc(C(F)(F)F)n2)c(C(=O)OC)c1C (stereo unspecified) | 0.596 µM (active) | –
CC1(CNc2ccccc2)COc2ccc(C(=O)NCc3cccs3)cc2N1 (stereo unspecified) | – | 0% [at 43.1 µM]
O=C(NC1=C(Nc2ccc(Cl)cc2)C(=O)c2ccccc2C1=O)c1ccccc1 | 0.473 µM (active) | –
Cc1c(C#N)c(N)nc(Cl)c1C#N | – | -5.23%
CCCc1ccc(C(=O)NC(=O)c2ccccc2O)cc1 | 1.06 µM (active) | –
Cc1ccc(C)c(-c2cc3c(=O)n(CCNC(=O)c4cccc(N(C)C)c4)ccn3n2)c1 | – | 0.608%

SMILES | Potency | activity change, negative = inhibition
Cc1ccc(/C=N/NC(=O)c2cc3ccccc3cc2O)o1 | 5.31 µM (active) | –
Cc1ccc(C(=O)NC2CCCN(c3cc(-c4ccccc4)[nH]n3)C2)s1 (stereo unspecified) | – | 1.75%
CCOc1cc(C2CC(=O)NC3=C2C(=O)C(C(=O)OC)C(C)C3)cc(Br)c1O (stereo unspecified) | 6.68 µM (active) | –
CC(C)c1nc2c(c(-c3ccc(O)cc3)n1)CCN(Cc1ccccc1C(F)(F)F)CC2 | 4.73 µM (active) | –
C#CCN(C)C(=O)C[C@@H]1c2nc(NC(=O)c3ccc(OC)cc3)sc2C[C@@H]2[C@](C)(CO)[C@H](O)CC[C@]21C | 2.66 µM (active) | –
CCn1nccc1C(=O)N1CCCC(n2cc(-c3nc(-c4ccccc4)no3)nn2)C1 (stereo unspecified) | – | 12.5%
CN(C)c1cc(N2CCCC(NC(=O)c3ccsc3)C2)ncn1 (stereo unspecified) | – | 17.4%
CCOC(=O)C1CCN(C(=O)Cn2cnc3sc(C)c(S(=O)(=O)N4CCOCC4)c3c2=O)CC1 | – | 54.6%
CCCc1nn2c(=O)cc(COC(=O)c3cccc(NC(=O)COc4ccccc4C)c3)nc2s1 | 13.3 µM (active) | –
CCn1nc(C)c(-c2cc(C(=O)NCCc3noc(-c4ccccc4)n3)no2)c1C | – | -0.509%
CCOc1ccc(NC(=O)Nc2cc(OCC(F)(F)F)cc(OCC(F)(F)F)c2)cc1 | 13.3 µM (active) | –
Oc1cc(NCc2ccccc2)cc2cccnc12 | 2.99 µM (active) | –
O=C(NCCN1CCCCCC1)C1CCCN1S(=O)(=O)c1cccc2nsnc12 (stereo unspecified) | – | -21%
S=C(NCc1ccccc1)N1CCn2cccc2C1c1cccnc1 (stereo unspecified) | 9.44 µM (active) | –
Cc1ccc(Cc2nc3ccccc3nc2SCC(=O)N2CCN(c3ccccc3)CC2)cc1 | – | 20.1%
Cc1cc(C)c(S(=O)(=O)Nc2cc(-c3cn4ccccc4n3)ccc2C)cc1C | – | 38.2%
CCOc1cc(C2c3c(oc4ccccc4c3=O)C(=O)N2Cc2ccc3c(c2)OCO3)ccc1O (stereo unspecified) | – | 7.62%
CCn1c(CO)nnc1C1CC(NC(=O)c2cnc3sccn3c2=O)C1 (stereo unspecified) | – | -13.6%
N=c1c2c(n(Cc3ccccc3)c3c1CCC3)CCC2 | 4.22 µM (active) | –
Nc1nc(N)c2cc(Sc3ccc4ccccc4c3)ccc2n1 | 1.33 µM (active) | –
CCOc1ccc(NC2=C(OC)C(=O)c3ccccc3C2=O)cc1 | 0.376 µM (active) | –
Cc1cccc(OCC(=O)N2CCC(c3n[nH]c(=O)n3-c3ccccc3)CC2)c1 | – | -6.79%
